# According to paper PMC4336329 (PLoS ONE, 2015):
# The campaign covered roughly 310,000 compounds. About 14,000 (4.5%) showed an effect of 50% or more. The effect is printed as a negative number. The list comes from a sample in which strong results are over-represented; it also holds similar structures and randomly drawn compounds.
# Target: human ether-à-go-go-related gene (hERG) potassium channel (human, UniProt Q12809)
# Test: primary screen, population patch clamp on CHO cells stably expressing hERG; higher = less effect of the substance
# 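Also: peak tail current of the secondary pulse compared with the same well before compound.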
# Sequence of human ether-à-go-go-related gene (hERG) potassium channel (Q12809 whole entry, looked up): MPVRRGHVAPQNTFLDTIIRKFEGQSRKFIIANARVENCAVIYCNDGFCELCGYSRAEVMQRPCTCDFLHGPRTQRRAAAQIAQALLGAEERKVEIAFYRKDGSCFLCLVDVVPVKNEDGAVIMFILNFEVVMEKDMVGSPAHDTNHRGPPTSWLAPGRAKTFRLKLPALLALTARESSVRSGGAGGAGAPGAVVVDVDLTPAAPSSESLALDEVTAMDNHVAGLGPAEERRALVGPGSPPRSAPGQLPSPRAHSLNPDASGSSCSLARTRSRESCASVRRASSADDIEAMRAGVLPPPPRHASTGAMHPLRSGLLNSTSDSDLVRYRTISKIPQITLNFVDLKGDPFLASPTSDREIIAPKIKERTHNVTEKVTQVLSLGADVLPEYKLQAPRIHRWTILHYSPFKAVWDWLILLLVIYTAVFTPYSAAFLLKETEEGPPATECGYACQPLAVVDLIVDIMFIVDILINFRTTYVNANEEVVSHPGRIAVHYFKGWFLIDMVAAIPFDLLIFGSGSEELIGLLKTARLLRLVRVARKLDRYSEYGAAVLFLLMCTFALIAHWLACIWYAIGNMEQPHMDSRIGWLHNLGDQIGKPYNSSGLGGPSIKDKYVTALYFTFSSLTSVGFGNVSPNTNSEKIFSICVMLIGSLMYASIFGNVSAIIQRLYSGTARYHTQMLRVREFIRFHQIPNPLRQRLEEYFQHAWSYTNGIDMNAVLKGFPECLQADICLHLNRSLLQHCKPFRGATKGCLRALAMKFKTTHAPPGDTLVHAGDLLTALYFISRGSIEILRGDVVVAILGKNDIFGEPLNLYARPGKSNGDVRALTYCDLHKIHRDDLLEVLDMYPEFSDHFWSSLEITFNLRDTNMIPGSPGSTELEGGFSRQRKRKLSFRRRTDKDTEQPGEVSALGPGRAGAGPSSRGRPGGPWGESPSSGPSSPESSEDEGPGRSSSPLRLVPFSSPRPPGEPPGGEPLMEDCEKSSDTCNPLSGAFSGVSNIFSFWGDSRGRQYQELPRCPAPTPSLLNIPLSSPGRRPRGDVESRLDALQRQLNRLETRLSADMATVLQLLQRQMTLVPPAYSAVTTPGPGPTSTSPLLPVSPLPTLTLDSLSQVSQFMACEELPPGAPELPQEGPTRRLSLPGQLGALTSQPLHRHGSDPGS
row,SMILES,"hERG current change (%, negative = inhibition) at 10uM [%]"
1,[N-]=[N+]=NC(c1ccccc1)c1nc2ccccc2[nH]c1=O (stereo not shown),-7.74
2,Cc1ccc(C(=O)N(Cc2nnc(-c3ccc(Cl)cc3)o2)C2CC2)o1,-32.6
3,C=C(C)C(=O)N1CC2(CC(c3cccc(NC(=O)/C(C)=C\C)c3)=NO2)C[C@H]1C(N)=O (stereo partly shown),2.26
4,Cc1ccccc1C(=O)Nc1cc(S(=O)(=O)N2CCCCC2)ccc1N1CCN(C)CC1,-37.4
5,Cc1nc2ccccc2nc1OCC(=O)Nc1ccccc1,14.8
6,O=C(CSCc1ccccc1)N1CCN(Cc2ccc3c(c2)OCO3)CC1,-22
7,Nc1nc(N)nc(-c2cc(O)ccc2O)n1,10.3
8,CCN(Cc1nc2cc(OC)c(OC)cc2c(=O)[nH]1)C(=O)c1ccc(S(=O)(=O)N(C)C)cc1,4.07
9,CCOc1ccc(Br)cc1C(=O)N/N=C/c1ccccn1,-40.8
10,COc1ccc(CNCCC(c2ccc(F)cc2)c2ccc(OC)cc2)cc1 (stereo not shown),-82.3
11,CCOc1ccc(NC(=O)NCC2CCN(Cc3ccc(F)cc3)CC2)cc1,-76.4
12,O=C(COC(=O)c1nc(Cl)ccc1Cl)Nc1ccc2c(c1)OCO2,-3.62
13,Cc1ccc(S(=O)(=O)NNC(=O)C2COc3ccccc3O2)cc1 (stereo not shown),5.24
14,O=C(CNC(=O)c1ccc(-c2ccccc2)cc1)Nc1ccc(S(=O)(=O)Nc2ncccn2)cc1,4.04
15,Cc1ccc(-c2csc(N3CCN(c4cc5c(cc4Cl)nc(-c4ccncc4)n5CCN4CCCCC4)CC3)n2)cc1,10.5
16,CCOc1ccccc1C(=O)Nc1ccsc1C(=O)OC,-0.813
17,O=C(NCc1ccc(F)cc1)c1cccnc1C(=O)O,13.5
18,CCc1ccc(NC(=O)CNCc2ccc(OC)c(OC)c2)cc1.O=C(O)C(=O)O,-21.3
19,COC(=O)c1cccnc1SCc1ccccc1,-14.9
20,O=S(=O)(Nc1ccc2c(c1)nc1n2CCN(Cc2ccccc2)C1)c1ccc(F)cc1,-50.4
21,CCCCC(=O)Nc1cc(N(C)C)nc2ccccc12,-66.3
22,COc1ccc(NC(=O)C(=O)NNC(=O)C(C)Oc2ccc(Cl)cc2Cl)cc1 (stereo not shown),19

row,SMILES,"hERG current change (%, negative = inhibition) at 10uM [%]"
1,Cc1cc[n+](CC(=O)c2ccc(NC(=O)c3ccccc3)cc2)c2ccccc12.[Br-],7.1
2,CCCC(C)(C)NC(=O)CCCCC(=O)NC(C)(C)CCC,-9.49
3,COc1ccc(S(=O)(=O)N2CCC(C(=O)NCCC(=O)NCc3ccncc3)CC2)cc1,11
4,CCOC(=O)c1ccc(CS(=O)c2ccc(Cl)cc2)o1 (stereo not shown),-3.47
5,Cn1c(=O)n(C)c2cc(N3CCOCC3)c(NC(=O)c3ccc(F)cc3)cc21,-8.15
6,Cn1c(N)c(C(=O)COC(=O)CC2CC3CCC2C3)c(=O)n(C)c1=O (stereo not shown),-64.4
7,Cn1c(=O)oc2cc(S(=O)(=O)NCCC(=O)NCCc3ccccc3)ccc21,1.29
8,Cl.N=c1n(CCO)c2ccccc2n1CCN1CCCCC1,6.77
9,O=C(NCc1ccc(F)cc1)c1cc(-c2ccncc2)nc2ccccc12,-64.7
10,O=C(NC1CCCN(Cc2ccc(Cl)cc2)C1)c1cccc(N2CCCC2=O)c1 (stereo not shown),-14.8
11,CCN(CC)S(=O)(=O)c1cccc(NC(=O)c2ccc(C#N)cc2)c1,-35
12,COCCNC(=O)c1cc(-c2ccccc2)n(CC2CC(c3ccc(OC)cc3)=NO2)n1 (stereo not shown),-10.7
13,Cc1oc2c(CN3CCCCC3C)c(O)ccc2c(=O)c1-c1ccccc1 (stereo not shown),-27.6
14,Cc1ccc(C(=O)O/N=C\c2ccc(N3CCCCC3)c([N+](=O)[O-])c2)cc1,12.8
15,Fc1ccc(NC(=S)NC2CC3CCC(C2)N3Cc2ccco2)cc1 (stereo not shown),-12.6
16,CCCn1cc(CN2CCC(C(=O)Nc3cccc(-c4cscn4)c3)CC2)c(C)n1,-45.3
17,CCOC(=O)C1(CCc2ccccc2)CCN(C(C)CSC)CC1 (stereo not shown),-66.6
18,CN1C(=O)C(=Cc2ccc(N3CCOCC3)c([N+](=O)[O-])c2)C(=O)N(C)C1=O,11.4
19,Cc1ccccc1-n1ncc2c1CC(C)(C)CC2NC(=O)CCC1=NNC(=O)CC1 (stereo not shown),-75.9
20,N=c1c2c(-c3ccccc3)c(-c3ccccc3)n(Cc3ccco3)c2ncn1CCCO,-68.5
21,CCOc1ccccc1NC(=O)C1CCCCN1S(=O)(=O)c1ccc(F)cc1 (stereo not shown),-2.26
